Experimental findings from article PMC7862700, “An all-to-all approach to the identification of sequence-specific readers for epigenetic DNA modifications on cytosine” are described below.

Holding throughout (assay): DAPPL (digital affinity profiling via proximity ligation, sequencing); 10 mM Tris-HCl pH 7.5, 50 mM NaCl, 1 mM DTT, 4% glycerol, room temperature, 30 min; GST-TFs on glutathione beads, 16-mer random dsDNA library, 0.1% formaldehyde crosslink after washing; high values mean tight binding
What all share (details): protein: recombinant; tags: N-terminal GST; dsDNA, one strand shown

In one assay the target is T1, FLI1 (Homo sapiens, UniProt Q01543 1-452).
T1 sequence: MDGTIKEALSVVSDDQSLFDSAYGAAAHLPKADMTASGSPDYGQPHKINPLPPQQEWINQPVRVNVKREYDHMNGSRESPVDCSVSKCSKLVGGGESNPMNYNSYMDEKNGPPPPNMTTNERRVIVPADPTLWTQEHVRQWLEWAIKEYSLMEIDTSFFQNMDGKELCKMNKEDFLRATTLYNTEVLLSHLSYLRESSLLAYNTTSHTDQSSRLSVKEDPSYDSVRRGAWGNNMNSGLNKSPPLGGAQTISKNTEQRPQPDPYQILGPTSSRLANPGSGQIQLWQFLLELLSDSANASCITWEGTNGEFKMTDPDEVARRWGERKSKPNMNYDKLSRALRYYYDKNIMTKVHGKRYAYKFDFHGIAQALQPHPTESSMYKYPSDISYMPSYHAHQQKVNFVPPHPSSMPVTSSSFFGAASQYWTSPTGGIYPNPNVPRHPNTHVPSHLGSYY
An outline of the steps: (§1)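 Each value of binding signal is a hexamer's read frequency for a factor divided by the same hexamer's frequency in the tag-only sample. Barcoded, bead-captured GST fusions of human transcription factors made in yeast were pooled with that sample and incubated with 200 nmole of a random double-stranded 16-mer DNA library in Tris/NaCl/DTT/glycerol buffer at room temperature for 30 min. Washing, 0.1% formaldehyde crosslinking, proximity ligation, PCR and Illumina NextSeq500 sequencing followed.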

For a further assay, the target named is T2, ELK1 (Homo sapiens, UniProt P19419 1-428).
T2 sequence: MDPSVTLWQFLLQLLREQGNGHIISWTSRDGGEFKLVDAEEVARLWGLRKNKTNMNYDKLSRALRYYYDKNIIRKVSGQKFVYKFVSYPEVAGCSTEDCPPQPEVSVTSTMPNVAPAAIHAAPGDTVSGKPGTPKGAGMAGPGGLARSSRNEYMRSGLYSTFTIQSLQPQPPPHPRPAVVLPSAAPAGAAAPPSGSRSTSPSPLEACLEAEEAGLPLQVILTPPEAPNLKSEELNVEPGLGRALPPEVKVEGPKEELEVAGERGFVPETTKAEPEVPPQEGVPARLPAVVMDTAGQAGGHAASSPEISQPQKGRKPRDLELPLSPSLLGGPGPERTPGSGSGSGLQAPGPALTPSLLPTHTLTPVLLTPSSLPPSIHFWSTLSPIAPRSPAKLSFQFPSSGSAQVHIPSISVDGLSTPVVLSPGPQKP
In a few lines:
as §1

For a further assay, the target named is T3, GABPA (Homo sapiens, UniProt Q06546 1-454).
T3 sequence: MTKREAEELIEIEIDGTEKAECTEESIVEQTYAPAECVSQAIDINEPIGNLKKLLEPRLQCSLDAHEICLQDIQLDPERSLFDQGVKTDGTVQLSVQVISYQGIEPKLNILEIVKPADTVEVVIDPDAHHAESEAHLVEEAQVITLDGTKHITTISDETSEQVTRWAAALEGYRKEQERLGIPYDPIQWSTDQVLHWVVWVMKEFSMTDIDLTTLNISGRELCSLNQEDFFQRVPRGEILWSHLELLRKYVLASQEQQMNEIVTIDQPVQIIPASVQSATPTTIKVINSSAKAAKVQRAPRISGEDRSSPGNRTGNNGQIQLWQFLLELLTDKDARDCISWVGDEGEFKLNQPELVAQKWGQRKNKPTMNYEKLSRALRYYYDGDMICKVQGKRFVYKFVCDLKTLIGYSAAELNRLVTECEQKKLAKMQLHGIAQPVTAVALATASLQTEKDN
An outline of the steps: as §1

In a further assay the target is T4, ERG (Homo sapiens, UniProt P11308 1-479).
T4 sequence: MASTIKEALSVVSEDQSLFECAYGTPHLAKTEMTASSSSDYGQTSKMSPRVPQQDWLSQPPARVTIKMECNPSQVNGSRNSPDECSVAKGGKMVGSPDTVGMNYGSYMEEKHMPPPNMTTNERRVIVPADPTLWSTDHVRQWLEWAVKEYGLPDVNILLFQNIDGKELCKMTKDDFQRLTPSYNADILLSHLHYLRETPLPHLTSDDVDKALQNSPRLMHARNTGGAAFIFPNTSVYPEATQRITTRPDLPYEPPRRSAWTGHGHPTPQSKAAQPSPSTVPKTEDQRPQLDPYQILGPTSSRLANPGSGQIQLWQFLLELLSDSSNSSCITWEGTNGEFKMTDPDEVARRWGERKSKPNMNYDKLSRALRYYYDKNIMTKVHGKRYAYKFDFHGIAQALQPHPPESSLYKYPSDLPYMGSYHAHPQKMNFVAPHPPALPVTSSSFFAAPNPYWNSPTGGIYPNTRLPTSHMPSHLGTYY
An outline of the steps: as §1

In the next assay the target is ELF1 (Homo sapiens, UniProt P32519 1-619). In a few lines: as §1
For another assay, the target named is T5, EHF (Homo sapiens, UniProt Q9NZC4 1-300).
T5 sequence: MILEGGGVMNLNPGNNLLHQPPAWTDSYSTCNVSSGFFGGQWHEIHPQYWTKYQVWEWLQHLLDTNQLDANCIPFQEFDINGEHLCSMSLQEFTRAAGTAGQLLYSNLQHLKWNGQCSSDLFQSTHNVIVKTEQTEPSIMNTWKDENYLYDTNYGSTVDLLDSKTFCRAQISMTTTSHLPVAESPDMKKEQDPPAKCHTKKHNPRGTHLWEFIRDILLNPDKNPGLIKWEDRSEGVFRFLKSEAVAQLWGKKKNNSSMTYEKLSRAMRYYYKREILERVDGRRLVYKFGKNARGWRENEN
In a few lines:
as §1

In a further assay the target is T6, FEV (Homo sapiens, UniProt Q99581 1-238).
T6 sequence: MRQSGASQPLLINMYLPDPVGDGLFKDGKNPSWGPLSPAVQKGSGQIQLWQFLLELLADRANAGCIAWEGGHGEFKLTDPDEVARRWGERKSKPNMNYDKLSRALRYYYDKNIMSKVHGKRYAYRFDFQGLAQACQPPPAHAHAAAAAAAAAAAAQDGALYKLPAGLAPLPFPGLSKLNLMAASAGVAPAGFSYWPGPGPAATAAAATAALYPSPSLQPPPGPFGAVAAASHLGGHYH
In a few lines:
as §1

A further assay has as its target T7, SPIC (Homo sapiens, UniProt Q8N5J4 1-248).
T7 sequence: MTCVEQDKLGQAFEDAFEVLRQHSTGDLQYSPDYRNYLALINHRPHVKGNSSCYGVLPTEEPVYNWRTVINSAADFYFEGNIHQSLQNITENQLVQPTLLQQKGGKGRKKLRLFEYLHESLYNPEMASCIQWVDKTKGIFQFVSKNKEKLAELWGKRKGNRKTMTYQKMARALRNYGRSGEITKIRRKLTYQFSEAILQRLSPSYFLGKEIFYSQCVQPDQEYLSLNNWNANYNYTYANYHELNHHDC
An outline of the steps: as §1

Another assay deals with ELF4 (Homo sapiens, UniProt Q99607 1-663). In a few lines:
as §1

For the next assay, the target named is T8, ELK4 (Homo sapiens, UniProt P28324-2 1-405).
T8 sequence: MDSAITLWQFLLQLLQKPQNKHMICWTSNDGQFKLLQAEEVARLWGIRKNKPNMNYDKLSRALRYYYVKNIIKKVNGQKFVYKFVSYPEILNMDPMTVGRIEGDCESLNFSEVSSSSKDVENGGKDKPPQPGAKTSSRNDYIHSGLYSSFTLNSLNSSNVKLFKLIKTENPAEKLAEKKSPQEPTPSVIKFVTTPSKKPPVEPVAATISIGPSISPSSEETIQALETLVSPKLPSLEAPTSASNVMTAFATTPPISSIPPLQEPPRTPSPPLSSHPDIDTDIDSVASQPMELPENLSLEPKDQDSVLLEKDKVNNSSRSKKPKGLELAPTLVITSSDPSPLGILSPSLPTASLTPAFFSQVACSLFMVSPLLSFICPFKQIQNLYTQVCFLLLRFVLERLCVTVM
In a few lines: as §1

Another assay has as its target ETV1 (Homo sapiens, UniProt P50549 1-477). An outline of the steps: as §1
A further assay deals with T9, SPDEF (Homo sapiens, UniProt O95238 1-335).
T9 sequence: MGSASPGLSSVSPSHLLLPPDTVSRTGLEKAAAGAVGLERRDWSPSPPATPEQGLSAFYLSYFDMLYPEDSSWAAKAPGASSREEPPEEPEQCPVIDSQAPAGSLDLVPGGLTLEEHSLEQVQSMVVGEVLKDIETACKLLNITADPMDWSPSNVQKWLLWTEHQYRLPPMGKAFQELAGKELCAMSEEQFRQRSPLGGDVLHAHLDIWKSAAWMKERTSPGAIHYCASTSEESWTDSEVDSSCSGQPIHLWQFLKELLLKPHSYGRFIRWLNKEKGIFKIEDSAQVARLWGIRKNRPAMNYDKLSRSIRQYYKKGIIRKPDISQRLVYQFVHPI
In a few lines: as §1

For another assay, the target named is T10, ELF5 (Homo sapiens, UniProt Q9UKW6-2 1-255).
T10 sequence: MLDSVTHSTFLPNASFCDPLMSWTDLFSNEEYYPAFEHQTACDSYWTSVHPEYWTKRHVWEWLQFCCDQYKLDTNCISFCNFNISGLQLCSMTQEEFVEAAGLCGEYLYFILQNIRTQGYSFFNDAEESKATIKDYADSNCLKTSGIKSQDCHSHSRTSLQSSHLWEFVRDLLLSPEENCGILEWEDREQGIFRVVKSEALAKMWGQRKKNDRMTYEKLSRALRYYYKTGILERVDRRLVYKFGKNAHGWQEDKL
An outline of the steps:
as §1

The target of another assay is ETV6 (Homo sapiens, UniProt P41212 1-452). An outline of the steps: as §1
Sequence of ETV6 (P41212 whole entry): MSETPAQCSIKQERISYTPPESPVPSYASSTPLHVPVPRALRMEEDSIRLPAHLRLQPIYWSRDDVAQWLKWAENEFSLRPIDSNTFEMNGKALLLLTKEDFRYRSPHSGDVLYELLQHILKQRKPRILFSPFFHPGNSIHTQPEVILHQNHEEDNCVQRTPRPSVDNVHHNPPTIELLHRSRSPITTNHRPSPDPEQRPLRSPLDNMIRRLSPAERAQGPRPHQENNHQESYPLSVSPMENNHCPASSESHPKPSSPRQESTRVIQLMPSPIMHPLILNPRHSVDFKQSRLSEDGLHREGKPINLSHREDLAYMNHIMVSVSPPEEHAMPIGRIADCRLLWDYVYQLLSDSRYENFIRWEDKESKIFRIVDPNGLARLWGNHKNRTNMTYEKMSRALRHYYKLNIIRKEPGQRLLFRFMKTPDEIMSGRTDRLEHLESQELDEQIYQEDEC

Sequence of ETV1 (P50549 whole entry): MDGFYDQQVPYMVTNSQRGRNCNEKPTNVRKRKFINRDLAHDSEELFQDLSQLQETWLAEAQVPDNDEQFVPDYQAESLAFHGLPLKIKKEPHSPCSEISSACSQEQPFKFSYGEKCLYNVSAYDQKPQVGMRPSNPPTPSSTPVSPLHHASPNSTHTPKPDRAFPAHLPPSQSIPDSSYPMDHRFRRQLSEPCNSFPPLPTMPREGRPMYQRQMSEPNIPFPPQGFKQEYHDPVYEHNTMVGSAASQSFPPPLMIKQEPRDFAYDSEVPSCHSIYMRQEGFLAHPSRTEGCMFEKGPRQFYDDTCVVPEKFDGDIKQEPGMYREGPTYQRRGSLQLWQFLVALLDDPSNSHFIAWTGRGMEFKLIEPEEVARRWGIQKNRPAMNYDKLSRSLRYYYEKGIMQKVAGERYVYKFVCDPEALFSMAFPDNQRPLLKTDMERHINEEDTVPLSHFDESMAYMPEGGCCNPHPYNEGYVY
Sequence of ELF1 (P32519 whole entry): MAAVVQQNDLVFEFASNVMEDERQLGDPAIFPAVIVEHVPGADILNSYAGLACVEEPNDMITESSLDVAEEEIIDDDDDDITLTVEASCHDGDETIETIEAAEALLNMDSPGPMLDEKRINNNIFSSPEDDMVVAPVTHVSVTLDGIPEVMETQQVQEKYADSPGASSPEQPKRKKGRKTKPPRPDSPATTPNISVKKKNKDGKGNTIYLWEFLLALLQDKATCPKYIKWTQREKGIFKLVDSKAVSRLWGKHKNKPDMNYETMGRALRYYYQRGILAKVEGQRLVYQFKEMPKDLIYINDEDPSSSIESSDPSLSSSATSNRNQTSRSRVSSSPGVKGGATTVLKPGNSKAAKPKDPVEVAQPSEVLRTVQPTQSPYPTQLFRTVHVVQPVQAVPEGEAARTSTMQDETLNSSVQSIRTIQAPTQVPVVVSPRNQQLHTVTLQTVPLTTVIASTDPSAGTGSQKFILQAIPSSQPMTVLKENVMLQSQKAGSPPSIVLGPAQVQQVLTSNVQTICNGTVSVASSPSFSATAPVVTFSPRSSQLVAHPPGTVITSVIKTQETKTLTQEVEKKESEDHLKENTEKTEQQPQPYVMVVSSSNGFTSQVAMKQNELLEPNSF
Sequence of ELF4 (Q99607 whole entry): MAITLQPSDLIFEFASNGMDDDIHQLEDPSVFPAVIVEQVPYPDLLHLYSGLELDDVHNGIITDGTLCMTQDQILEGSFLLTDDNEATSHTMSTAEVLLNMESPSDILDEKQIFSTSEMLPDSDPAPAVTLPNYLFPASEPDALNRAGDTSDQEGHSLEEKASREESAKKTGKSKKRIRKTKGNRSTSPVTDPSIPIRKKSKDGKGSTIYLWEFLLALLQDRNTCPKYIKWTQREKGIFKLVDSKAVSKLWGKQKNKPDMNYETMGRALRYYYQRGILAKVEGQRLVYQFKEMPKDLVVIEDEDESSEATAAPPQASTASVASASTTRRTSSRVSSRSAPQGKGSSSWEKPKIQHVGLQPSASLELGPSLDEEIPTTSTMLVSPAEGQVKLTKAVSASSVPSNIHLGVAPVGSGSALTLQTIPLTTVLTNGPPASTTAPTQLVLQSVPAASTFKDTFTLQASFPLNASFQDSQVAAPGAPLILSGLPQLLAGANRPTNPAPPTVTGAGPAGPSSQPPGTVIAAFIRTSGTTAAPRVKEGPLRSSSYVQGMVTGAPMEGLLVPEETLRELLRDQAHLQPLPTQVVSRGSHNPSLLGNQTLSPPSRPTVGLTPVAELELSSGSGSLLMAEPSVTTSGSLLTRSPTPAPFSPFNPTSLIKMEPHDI

For CGCAAC, the binding signal with FLI1 is 1.04 fold enrichment (6-mer frequency, TF over GST control); with ELK1 it was 1.08 fold enrichment (6-mer frequency, TF over GST control); with GABPA, 1.08 fold enrichment (6-mer frequency, TF over GST control); with ERG, 1.03 fold enrichment (6-mer frequency, TF over GST control); with ELF1, 1.12 fold enrichment (6-mer frequency, TF over GST control); with EHF it was 1.01 fold enrichment (6-mer frequency, TF over GST control). In addition, the binding signal with FEV is 1.07 fold enrichment (6-mer frequency, TF over GST control); in the assay with SPIC, 1.08 fold enrichment (6-mer frequency, TF over GST control); in the assay with ELF4 it was 1.06 fold enrichment (6-mer frequency, TF over GST control); with ELK4 it was 1 fold enrichment (6-mer frequency, TF over GST control); with ETV1, 1.03 fold enrichment (6-mer frequency, TF over GST control); with SPDEF, 1.03 fold enrichment (6-mer frequency, TF over GST control). In addition, the binding signal with ELF5 is 1.01 fold enrichment (6-mer frequency, TF over GST control); with ETV6, 1.07 fold enrichment (6-mer frequency, TF over GST control).
